Test results reported in PubChem BioAssay (NCI).
Compounds without any hit were thinned out: in the full panel of roughly 79,000, 15% have a hit. Rule as the data show it: active = growth inhibition above about 70%; inactive = the rest.

Legend:
[1] = NCI Yeast Anticancer Drug Screen. Data for the rad50 strain (AID 155);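 also: 0% = growth of vehicle-only cultures of the same strain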; settings: S. cerevisiae rad50 strain growth inhibition; at 50.0 µM; hits give high values
How it was run: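 Vehicle-treated cultures provide the reference for the growth inhibition reported for compound-exposed, repair-deficient yeast.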

[2] = NCI Yeast Anticancer Drug Screen. Data for the mec2-1 strain (AID 157); settings: S. cerevisiae mec2-1 strain, at 50.0 µM, hits give high values
How it was run: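 Using mec2-1 yeast: add compound, measure growth, express inhibition versus vehicle-treated cultures.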

[3] = NCI Yeast Anticancer Drug Screen. Data for the sgs1 mgt1 strain (AID 161);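 also: 0% = growth of cultures given vehicle only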; settings: S. cerevisiae sgs1 mgt1 strain, at 50.0 µM, hits give high values
How it was run: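 Yeast cells carrying a defined DNA-repair defect were exposed to test compounds. Growth inhibition was measured relative to vehicle-treated controls.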

[4] = NCI Yeast Anticancer Drug Screen. Data for the cln2 rad14 strain (AID 165);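 also: 0% = growth equal to vehicle treated cultures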; settings: S. cerevisiae cln2 rad14 strain, at 50.0 µM, hits give high values
How it was run: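 Yeast strain cln2 rad14, bearing defects in cell cycle control and DNA repair, serves as the test system; values reflect growth inhibition compared with vehicle.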

[5] = NCI Yeast Anticancer Drug Screen. Data for the bub3 strain (AID 167); settings: S. cerevisiae bub3 mutant strain, at 50.0 µM, hits give high values
How it was run: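 Mutant yeast screening strain plus compound; vehicle-treated cultures serve as the 0% inhibition reference.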

[6] = NCI Yeast Anticancer Drug Screen. Data for the mlh1 rad18 strain (AID 175); settings: S. cerevisiae mlh1 rad18 strain growth inhibition; at 50.0 µM; hits give high values
How it was run: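 Steps: expose repair-defective yeast to compound; measure growth; express inhibition against vehicle-treated controls.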

Measured: growth inhibition

CCOc1c(N=Nc2ccc(Br)cc2)c(C)nn1C(N)=S
inactive: [1] -4.5% | [2] 33.9% | [3] 26.1% | [4] -0.3% | [5] 31.2% | [6] 45%

CSc1cc(C)c(C#N)c(SC)n1
inactive: [1] -32.6% | [2] -32.1% | [3] -12.9% | [4] -5.7% | [5] 0.05% | [6] -12.4%

COc1ccc2c(c1OC)OC1CNc3cc(C)c(C)cc3N=C1C2 (stereo unspecified)
inactive: [1] 6.1% | [2] 3.35% | [3] 4.05% | [4] -42.2% | [5] 12.8% | [6] 7.35%

CCOC(=O)c1ccccc1OCc1ccccc1
inactive: [1] 13.3% | [2] 15.2% | [3] 5.75% | [4] -5.9% | [5] 51.8% | [6] 14.9%

Cc1c(C(=O)O)c2ccccc2[nH]c1=O
inactive: [1] -2.85% | [2] -1.25% | [3] 2.85% | [4] -40% | [5] -13.2% | [6] 2.5%

Oc1ccc(Cl)cc1Cc1cc(Cl)cc(Cc2cc(Cl)cc(Cc3cc(Cl)cc(Cc4cc(Cl)ccc4O)c3O)c2O)c1O
inactive: [1] -31.2% | [2] 0.5% | [3] -5.4% | [4] -16.6% | [5] -26% | [6] -27.1%

O=C1c2ccccc2CC12Cc1cc3c(cc1C2=O)CCC3 (stereo unspecified)
inactive: [1] 5.05% | [2] -16.9% | [3] -17.2% | [4] 25.5% | [5] 44.4% | [6] 18.9%

Nc1nc2scnc2c(=O)[nH]1
inactive: [1] 7.1% | [2] -4.35% | [3] -3.25% | [4] -7.95% | [5] -8.5% | [6] 8.35%

Cc1ccc(S(=O)(=O)N/N=C/c2ccsc2)cc1
inactive: [1] 20.6% | [2] 13.3% | [3] 27.9% | [4] 18.8% | [5] 23% | [6] 33%

O=[N+]([O-])c1c(F)cc(F)cc1F
inactive: [1] -11% | [2] 5.75% | [3] -5.15% | [4] -19.9% | [5] 2.55% | [6] -6.65%

O=C(O)c1ccc(B(O)O)cc1[N+](=O)[O-]
inactive: [1] 11.8% | [2] 4.75% | [3] 7.35% | [4] 8.7% | [5] 34.9% | [6] 5.15%

Cc1cc(=O)[nH]c(NNC(C#N)c2c(O)ccc3ccccc23)n1 (stereo unspecified)
inactive: [1] 23.6% | [2] 13.2% | [3] 24.2% | [4] -2.9% | [5] 1.45% | [6] 12.9%

CNC(=S)ON1CCCCC1
inactive: [1] 6.65% | [2] 19.9% | [3] -23.3% | [4] -7.95% | [5] -5.95% | [6] -38.5%

COC(=O)C1=C(NC(=O)Nc2ccc(OC)cc2)OC(C)(C)C1c1ccc(Cl)cc1 (stereo unspecified)
inactive: [1] 25.9% | [2] 41.7% | [3] 30.4% | [4] 3.75% | [5] 24.1% | [6] 43.4%

CC(=O)C1SCC[S+]1C (stereo unspecified)
inactive: [1] -19.8% | [2] -7.6% | [3] -10.6% | [4] 13.4% | [5] -9.2% | [6] -10.8%

C=CC(CCCC(C=C)OC(C)=O)OC(C)=O (stereo unspecified)
inactive: [1] 2.2% | [2] -4.95% | [3] -0.65% | [4] -18.1% | [5] 5.6% | [6] 5.5%

O=NN(CCCl)C(=O)Oc1ccc2ccccc2c1
inactive: [1] 29.4% | [2] -9.35% | [3] 16.1% | [4] -24.8% | [5] 6.2% | [6] -0.5%

CC(=O)CC(=O)C(C)C.[Cu+2]
inactive: [1] -7.6% | [2] -15.9% | [3] -17.1% | [4] -17.9% | [5] -21.5% | [6] -17.4%

CC(=O)/C(=C\n1c(=S)[nH]c2ccc([N+](=O)[O-])cc21)C(=O)Nc1ccccc1C
inactive: [1] 2.1% | [2] -44.8% | [3] -5.05% | [4] -2.8% | [5] -20.4% | [6] -7.3%

CCOC(=O)NC1CCc2ccccc2C1 (stereo unspecified)
inactive: [1] 5.95% | [2] 0.3% | [3] 4% | [4] -13.9% | [5] -3% | [6] 2.6%

O=P1(C(c2ccccc2)c2ccccc2)OC2CC(Cl)CC(C2)O1 (stereo unspecified)
inactive: [1] 4.9% | [2] -1.85% | [3] -6.9% | [4] -46.8% | [5] 0.25% | [6] -11.9%
